Assay results reported in PubChem BioAssay (NCATS).
Inconclusive results are not listed. Activity calls are given as the source filed them. The call rests on the fitted dose curve; in most records, active means well fitted inhibition curve with a large enough effect; inconclusive means small, poorly fitted or top-dose-only effect; inactive means flat fitted curve, though single readings scatter.

test system: KB-3-1; assay: Cytotoxic Profiling of Annotated Libraries Using Quantitative High-Throughput Screening (AID 1296008); settings: Five cell lines viability, CellTiter-Glo ATP luminescence, 48-72 h; max response: active compounds read low; further: nearly all actives have a fitted effect of over 60% in size
Procedure, shortened: (§1)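 Cytotoxicity was measured as CellTiter-Glo ATP luminescence, read after 10 min at room temperature. Compound treatment of the cells lasted 48 or 72 hr at 37 degrees Celsius in a qHTS format.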
On the % scale 0 is the no-effect control and ±100 the full control effect.

Row | SMILES | max response | outcome
1 | Cc1cc(-n2c(=O)[nH]c(=O)n(C)c2=O)ccc1Oc1ccc(SC(F)(F)F)cc1 | 1.4% (inactive) | 
2 | CC(C)(O)C(O)C(=O)OCc1ccc(O[C@@H]2O[C@H](CO)[C@@H](O)[C@H](O)[C@H]2O)cc1 (some centres undefined) |  | inactive
3 | C[C@]12CC[C@@H]3c4ccc(O)cc4CC[C@H]3[C@@H]1C[C@@H](O[C@@H]1O[C@H](C(=O)O)[C@@H](O)[C@H](O)[C@H]1O)[C@@H]2O | 4.13% (inactive) | 
4 | O=C(/C=C/c1ccc(O)c(O)c1)OC[C@H]1O[C@@H](OC2CCCCC2O)[C@H](O)[C@@H](O)[C@@H]1O (some centres undefined) | 1.68% (inactive) | 
5 | Cc1ccc([C@@H]2CC=C(C(=O)O)[C@H](c3ccc(C(C)(C)C)cc3)N2S(=O)(=O)c2ccc(C)cc2)cc1 | 3.45% (inactive) | 

test system: NIH3T3; assay: as above; settings: Five cell lines viability, CellTiter-Glo ATP luminescence, 48-72 h; max response: active compounds read low
Procedure, shortened: as §1

Row | SMILES | outcome | max response
6 | C=C(COC(=O)CC(C)C)C1Cc2cc(C(C)=O)ccc2O1 (centres undefined) | inactive | 
7 | COc1cc(OC)cc(-c2ccc3c(-c4ccc(F)cc4)[nH]nc3n2)c1 |  | 0.976% (inactive)
8 | C[C@H](O)C(O)(C(=O)OCc1ccccc1NC(=O)CCC(N)C(=O)O)[C@H](C)O (some centres undefined) | inactive | 
9 | CC(CC12CCCN1C(=O)C1CCCN1C2=O)OC(N)=O (centres undefined) |  | 4.31% (inactive)
10 | CC12CC(c3ccoc3)OC(=O)C1CCC1(C)C2CCC(O)C1(C)O (centres undefined) | inactive | 
11 | CC1(C)CC[C@]2(C(=O)O)CC[C@]3(C)C(=CCC4[C@@]5(C)C[C@@H](O)[C@H](O)[C@@](C)(CO)C5[C@H](O)C[C@]43C)[C@@H]2C1 (some centres undefined) |  | 0.343% (inactive)
12 | COc1cc(C)c(C(=O)OC2C(C)OC(OC3CCC(C)C4C3C=C(C)C3/C(C)=C\CC/C(C)=C/C5(C)C=C(C(=O)O)C(C)CC56OC(=O)/C(=C(\O)C34C)C6=O)C(O)C2O)c(OC)c1 (centres undefined) | inactive | 
13 | C[C@@H](c1ccccc1)N(C(N)=NC#N)c1cccc2ncccc12 |  | 3.53% (inactive)
14 | O=C(O)c1cccc(C(=O)CCC2OC(n3cnc4c(=O)[nH]cnc43)C(O)C2O)c1 (centres undefined) | inactive | 
15 | Cc1cn(-c2cc(NC(=O)c3ccc(C)c(Nc4nccc(-c5cnccn5)n4)c3)cc(C(F)(F)F)c2)cn1 | inactive | 
16 | C=C(C(=O)O)C1CC(OC(=O)CC(C)CC)C2(C)CCCC(=C)C2C1 (centres undefined) | inactive | 
17 | O=C(O)CCc1c(C(=O)O)[nH]c2cc(Cl)cc(Cl)c12 | inactive | 
18 | CC(C)C1(O)C=C2C(=O)CC3C(C)(C(=O)O)CCCC3(C)C2CC1 (centres undefined) | inactive | 
19 | COc1cc2c(cc1O)CC(O)(CO)C(CO)C2c1ccc(OC2OC(CO)C(O)C(O)C2O)c(OC)c1 (centres undefined) | inactive | 
20 | C=C1C(OC(C)=O)[C@@]23CCC4[C@](C)(C(=O)O)CCC[C@@]4(C)[C@]2(O)CC[C@H]1C3 (some centres undefined) | inactive | 
21 | C=C(C)C1Cc2c(ccc3c2OCC(c2ccc(O)cc2O)C3)O1 (centres undefined) |  | -8.17% (inactive)
22 | COC(=O)C1=COC(OC2OC(CO)C(O)C(O)C2O)C2C(COC(=O)/C=C/c3ccc(O)cc3)C(O)C(O)C12 (centres undefined) |  | -5.08% (inactive)
23 | C=C1CC/C=C(/CO)C(=O)C[C@@H]2[C@@H]1C[C@@]2(C)COC(C)=O | inactive | 
24 | COC(O)(CC(C)C)C1Oc2cc(C)[nH]c(=O)c2O1 (centres undefined) |  | 3.8% (inactive)
25 | CN1CCN(C2=Nc3ccccc3Nc3ccc(O)cc32)CC1 |  | 4.15% (inactive)

Row | SMILES | outcome | max response
26 | O=C(O)CC/C=C\C[C@H]1CO[C@@H](c2ccccc2Cl)O[C@H]1c1ccccc1O | inactive | 
27 | C=C1C(=O)O[C@@H]2/C=C(\C)CC/C=C(\C(=O)O[C@@H]3O[C@H](CO)[C@@H](O)[C@H](O)[C@H]3O)CC[C@@H]12 |  | -22.6% (inactive)
28 | C/C(=C\CC[C@H](CO)[C@@H]1CC[C@]2(C)C3=C(CC[C@@]12C)[C@@]1(C)CCC(=O)C(C)(C)C1CC3)C(=O)O (some centres undefined) |  | -2.55% (inactive)
29 | C=C1CC[C@H]2[C@@](C)(CCC(OC3OC(CO)C(O)C(O)C3O)[C@@]2(C)CO)C1C(=O)CC1=CCOC1=O (some centres undefined) | inactive | 
30 | Cc1cc(Cn2cnc3c2CC(C(=O)O)N(C(=O)C(c2ccccc2)c2ccccc2)C3)ccc1N(C)C (centres undefined) |  | 1.33% (inactive)
31 | CC1(C)CCC2(C(=O)O)CCC3(C)C(=CCC4C5(C)CCC(O)C(C)(CO)C5C(O)CC43C)C2C1 (centres undefined) | inactive | 
32 | C=CC(C)(C)C12Nc3c(ccc4c3OC(C)(C)C=C4)C1(O)CC1C(=O)N3CCCC3C(=O)N12 (centres undefined) | inactive | 
33 | C=CC1(C)CC2CCC3C(C)(C(=O)O)CCCC3(C)C2=CC1=O (centres undefined) |  | -4.63% (inactive)
34 | CC(C)c1ccc2c(c1)C(=O)CC1C(C)(C(=O)O)CCCC21C (centres undefined) |  | -2.58% (inactive)
35 | NC[C@H]1CCC[C@@H](CNC(=O)[C@@H](Cc2c[nH]c3ccccc23)NC(=O)N2CCC3(C=Cc4ccccc43)CC2)C1 |  | -1.79% (inactive)
36 | C[C@H]1CC[C@H]2[C@@H](C=C[C@@](C)(O)[C@]2(C)C(=O)CCO)C1 | inactive | 
37 | CC(=O)OC[C@]12[C@H](OC(C)=O)[C@H](OC(=O)c3ccccc3)[C@@H]3[C@@H](OC(C)=O)[C@]1(OC3(C)C)[C@H](C)C[C@H](OC(=O)c1ccccc1)[C@@H]2OC(=O)c1ccccc1 |  | -7.63% (inactive)
38 | CCOC(=O)CSc1nc2c(sc3ccccc32)c(=O)n1CCCN1CCCC1 | inactive | 
39 | CC(C)=CCC[C@](C)(O[C@@H]1O[C@H](CO[C@@H]2O[C@@H](CO)[C@H](O)[C@H]2O[C@@H]2OC[C@@H](O)[C@H](O)[C@H]2O)[C@@H](O)[C@H](O)[C@H]1O)[C@H]1CC[C@]2(C)[C@@H]1[C@H](O)CC1[C@@]3(C)CC[C@H](O[C@@H]4O[C@H](CO)[C@@H](O)[C@H](O)[C@H]4O[C@@H]4O[C@H](CO)[C@@H](O)[C@H](O)[C@H]4O)C(C)(C)C3CC[C@]12C (some centres undefined) |  | 4.58% (inactive)
40 | Cc1cc(-n2c(=O)[nH]c(=O)n(C)c2=O)ccc1Oc1ccc(SC(F)(F)F)cc1 | inactive | 
41 | CC(C)(O)C(O)C(=O)OCc1ccc(O[C@@H]2O[C@H](CO)[C@@H](O)[C@H](O)[C@H]2O)cc1 (some centres undefined) |  | -2.16% (inactive)
42 | C[C@]12CC[C@@H]3c4ccc(O)cc4CC[C@H]3[C@@H]1C[C@@H](O[C@@H]1O[C@H](C(=O)O)[C@@H](O)[C@H](O)[C@H]1O)[C@@H]2O |  | -7.98% (inactive)
43 | O=C(/C=C/c1ccc(O)c(O)c1)OC[C@H]1O[C@@H](OC2CCCCC2O)[C@H](O)[C@@H](O)[C@@H]1O (some centres undefined) | inactive | 
44 | Cc1ccc([C@@H]2CC=C(C(=O)O)[C@H](c3ccc(C(C)(C)C)cc3)N2S(=O)(=O)c2ccc(C)cc2)cc1 | inactive | 
